Source: PubChem (National Center for Advancing Translational Sciences (NCATS))
Sampled rows, rich in hits. Any-hit rate of the full collection: about 22%.
Pf growth 48h – Primary qHTS for delayed death inhibitors of the malarial parasite plastid, 48 hour incubation; AID 504832, 2011; Potency, µM (doses to about 28.7 µM), without a hit: top-dose activity change, negative = inhibition, actives largely listed as inhibitors; P. falciparum luciferase growth in erythrocytes, 48 h; 5.9% of 310,000 active; also: potency is read from the fitted curve at half-maximal effect; % is scaled to controls: 0 for no effect and ±100 for the full control effect
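A one-generation exposure of luciferase-tagged malaria parasites in RPMI 1640/Albumax erythrocyte culture, 37 C and 5% CO2. Inhibition is inferred from decreased luminescence after adding detection reagent.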
Cycloheximide cs – Cycloheximide Counterscreen for Small Molecule Inhibitors of Shiga Toxin; AID 2314, 2010; 12% of 300,000 active; max response, %; cell reporter, cycloheximide protein synthesis inhibition counterscreen; in the data active = max response mostly above about 13%, no sharp cut-off; inactive = mostly below about 14%; also: read at 38.3 µM for the half of the compounds with a filed dose; 0% is about no effect
Shiga toxin inh – A qHTS for Small Molecule Inhibitors of Shiga Toxin. Vero cells, Shiga toxin protein synthesis inhibition reporter. inhibition, % at 38.7 µM. 9.2% of 290,000 active. AID 2315, 2010; in the data active = inhibition mostly above about 28%, no sharp cut-off; inactive = mostly below about 43%; also: 0% is about no effect
LmPK inhibitor – qHTS Assay for Inhibitors of Leishmania Mexicana Pyruvate Kinase (LmPK). Q27686. purified LmPK, Kinase-Glo ATP luminescence, 1 h. Potency, µM (highest dose often 57.5 µM), inactives show top-dose activity change, negative = inhibition, hits mostly inhibitors. 0.37% of 290,000 active. AID 1721, 2009; also: potency is read from the fitted curve at half-maximal effect; % is scaled to controls: 0 for no effect and ±100 for the full control effect
Target sequence (Q27686 whole entry, looked up): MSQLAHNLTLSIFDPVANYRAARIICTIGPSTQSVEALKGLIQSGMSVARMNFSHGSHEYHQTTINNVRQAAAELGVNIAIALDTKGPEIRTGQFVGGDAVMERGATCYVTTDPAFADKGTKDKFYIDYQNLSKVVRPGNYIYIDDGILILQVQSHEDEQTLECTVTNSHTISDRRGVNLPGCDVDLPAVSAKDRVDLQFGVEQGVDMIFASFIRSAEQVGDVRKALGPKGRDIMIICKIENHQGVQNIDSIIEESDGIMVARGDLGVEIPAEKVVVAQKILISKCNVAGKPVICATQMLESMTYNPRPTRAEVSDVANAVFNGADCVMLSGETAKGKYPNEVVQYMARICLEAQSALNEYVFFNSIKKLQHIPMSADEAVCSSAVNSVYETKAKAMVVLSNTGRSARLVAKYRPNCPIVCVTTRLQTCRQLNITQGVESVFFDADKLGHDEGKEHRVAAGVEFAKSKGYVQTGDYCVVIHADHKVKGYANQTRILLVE
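ATP generated from ADP (0.1 mM) and PEP (0.5 mM) by 0.1 nM LmPK over 1 h at room temperature (pH 7.2 imidazole buffer) was detected by coupled luciferase luminescence. Values were normalized to uninhibited and no-enzyme wells.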
Pf growth 96h – Primary qHTS for delayed death inhibitors of the malarial parasite plastid, 96 hour incubation. P. falciparum luciferase reporter growth, 96 h. Potency, µM (titrated, usually from 28.7 µM), inactives show top-dose activity change, negative = inhibition, usual class: inhibitors. 6.9% of 320,000 active. AID 504834, 2011; also: potency is read from the fitted curve at half-maximal effect; % is scaled to controls: 0 for no effect and ±100 for the full control effect
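P. falciparum expressing integrated firefly luciferase grown in erythrocytes (2% hematocrit, 0.05% parasitemia final) with compounds for 96 hours at 37 C, 5% CO2. Growth inhibition read as loss of luminescence after adding luciferase detection reagent.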
* marks the source's active call; other numbers are inactive results; [ ] = remark or other dose. Unless noted, calls follow the shape of the dose curve; as a rule, active = well fitted inhibition curve with a large enough effect; inconclusive = small, poorly fitted or top-dose-only effect, or another doubt; inactive = no such curve, though single readings can be large or run the other way.

For COC(=O)c1cccc(C(=O)N2CCCC(CCC(=O)N(C)CCc3ccccn3)C2)c1 (configuration not stated) the results were Pf growth 48h inconclusive, Cycloheximide cs 1, Shiga toxin inh 1, LmPK inhibitor -5% and Pf growth 96h -20%.
Screening O=C(Cc1ccc(Br)cc1)N/N=C/c1ccc(-c2cccc(C(=O)O)c2)o1 returned Pf growth 48h 34%, Cycloheximide cs 31*, Shiga toxin inh 102*, LmPK inhibitor 9% and Pf growth 96h 54%.
Screening Cc1ccc(SCCN2CCC(O)CCC2=O)cc1 (configuration not stated) returned Pf growth 48h 27%, Cycloheximide cs 19, Shiga toxin inh 11, LmPK inhibitor -4% and Pf growth 96h 42%.
For Cc1cc(Cl)ccc1NC(=O)/C=N/O the results were Pf growth 48h 1.9µM*, Cycloheximide cs 2, Shiga toxin inh 8, LmPK inhibitor 4% and Pf growth 96h 3%.
For CC(C)(C)c1ccc(C(=O)N2CCN(C(=O)C3CCCCC3)CC2)cc1 the results were Pf growth 48h inconclusive, Cycloheximide cs -4, Shiga toxin inh -10, LmPK inhibitor 3% and Pf growth 96h 10µM*.
`O=c1c(-c2ccc(Br)cc2)[n+]([O-])c2ccccc2n1OCc1ccccn1` gave Pf growth 48h 5%, Cycloheximide cs 0, Shiga toxin inh 23, LmPK inhibitor 2% and Pf growth 96h 0%.
Screening CCOc1ccc(/C=N/NC(=O)CC(=O)NCc2ccccc2)cc1 returned Pf growth 48h 7%, Cycloheximide cs -2, Shiga toxin inh -14, LmPK inhibitor -3% and Pf growth 96h -15%.
CC1CCN(CCCNC(=O)c2cc3c(Cl)nc4ccccc4c3s2)CC1 was read as Pf growth 48h inconclusive, Cycloheximide cs -6, Shiga toxin inh -6, LmPK inhibitor 3% and Pf growth 96h 9%.
Screening COC(=O)CCCNC(=O)c1ccc2[nH]c(C)c(C)c2c1 returned Pf growth 48h -11%, Cycloheximide cs 17, Shiga toxin inh 27, LmPK inhibitor -2% and Pf growth 96h 15%.
Screening O=C(CSc1nnc(SCc2ccccc2)s1)N/N=C/C=C\c1ccco1 returned Pf growth 48h 15%, Cycloheximide cs -3, Shiga toxin inh -9, LmPK inhibitor 2% and Pf growth 96h inconclusive.
For Cc1ccc(C(=O)c2oc3ccccc3c2NC(=O)c2cc(-c3cc(C)ccc3O)n[nH]2)cc1 the results were Pf growth 48h 0.33µM*, Cycloheximide cs -5, Shiga toxin inh 3, LmPK inhibitor 7% and Pf growth 96h 0.33µM*.
For Cc1ccc(C)c(-n2nnnc2Sc2nnnn2-c2ccccc2)c1 the results were Cycloheximide cs -2, Shiga toxin inh -20, LmPK inhibitor 4% and Pf growth 96h -4%.
For CCOC(=O)C1=C(C)N=c2s/c(=C/c3ccc(OCC(=O)O)cc3)c(=O)n2C1c1ccc(F)cc1 (configuration not stated) the results were Pf growth 48h 3.3µM*, Cycloheximide cs -1, Shiga toxin inh -1, LmPK inhibitor 2% and Pf growth 96h inconclusive.
Screening COc1cccc(N2C(=O)CC(N3CCC(C(N)=O)(N4CCCCC4)CC3)C2=O)c1 (configuration not stated) returned Pf growth 48h 17%, Cycloheximide cs 9, Shiga toxin inh -4, LmPK inhibitor -1% and Pf growth 96h inconclusive.
`CCCOc1ccc(CC(=O)N/N=C\c2ccc(F)cc2)cc1` gave Pf growth 48h 57%, Cycloheximide cs 1, Shiga toxin inh -6, LmPK inhibitor -1% and Pf growth 96h -17%.
For CCc1ccc(N2CC(C(=O)Nc3ccc4c(c3)OCCO4)CC2=O)cc1 (configuration not stated) the results were Pf growth 48h 55%, Cycloheximide cs 31*, Shiga toxin inh 82*, LmPK inhibitor 7% and Pf growth 96h 39%.
Screening O=C(Nc1ccc(Nc2ccccc2)cc1)c1ccc(Cl)c([N+](=O)[O-])c1 returned Pf growth 48h 2%, Cycloheximide cs 0, Shiga toxin inh 6, LmPK inhibitor 0% and Pf growth 96h inconclusive.
Screening COCCOC(=O)C1=C(C)N(Cc2ccccc2)C(=O)NC1c1cccc(OC)c1OC (configuration not stated) returned Pf growth 48h inconclusive, Cycloheximide cs -5, Shiga toxin inh -10, LmPK inhibitor 7% and Pf growth 96h 1µM*.
Screening Fc1ccc(-n2c(-c3ccc4ccccc4n3)n[nH]c2=S)cc1 returned Pf growth 48h 6%, Cycloheximide cs -3, Shiga toxin inh 11, LmPK inhibitor 3% and Pf growth 96h 0%.
